Assay results taken from PubChem BioAssay AID2289 (National Center for Advancing Translational Sciences (NCATS), 2010).
Out of some 340,000 compounds screened, about 3,300 (0.97%) were called active. Another 9% or so got no clear call; they are omitted. Calls follow the shape of the dose curve; as a rule, active = well fitted inhibition curve with a large enough effect; inconclusive = small, poorly fitted or top-dose-only effect, or effect the other way; inactive = flat fitted curve, though single readings scatter. Some of the results follow.

Test: qHTS Assay for Modulators of miRNAs and/or Inhibitors of miR-21; also: nearly all actives have a fitted effect of over 55% in size
Conditions: HeLa miR-21-FLuc reporter, luciferase luminescence, 48 h; actives lower the signal
Summary of the method: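 HeLa cells endogenously expressing miR-21, stably carrying CMV-driven firefly luciferase with a downstream miR-21 binding site, 2000 cells/well. Titrations up to approximately 40 uM, 48 hours; luciferase luminescence read.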
Potency is read from the fitted curve at half-maximal effect.

Potency, active:
O=C(Nc1nnc(SCc2c(Cl)cccc2Cl)s1)C1CCCO1 (stereo not drawn) 18.5 µM, CC(C)(C)n1cnc2cc(NCc3ccc(Br)cc3)ccc21 4.14 µM, COCCCNC(=O)c1ccc2nc(Cc3ccc(OC)cc3)oc2c1 9.27 µM, O=C(O)c1cc(N/N=C/C=C/c2ccccc2[N+](=O)[O-])ccc1Cl 3.29 µM, CN1N=C(C(=O)N2CCc3c([nH]c4ccccc34)C2c2ccccc2Cl)CCC1=O (stereo not drawn) 10.4 µM, C=C(C)Cn1cnc2c(oc3nc4c(cc32)CCCC4)c1=O 1.17 µM, COC(=O)c1sc(-c2ccc(Cl)cc2)cc1N 4.14 µM, Cc1ccc(Cn2cnc3nc4c(cc3c2=O)CCCC4)cc1 8.26 µM, N#Cc1ccccc1CSc1nc2ccsc2c(=O)n1Cc1ccccn1 16.5 µM, Nc1nc(-c2ccc(Cl)cc2)nnc1-c1ccc(Br)cc1 2.07 µM, COc1ccccc1NC(=O)Nc1nc2ccc(S(N)(=O)=O)cc2s1 4.14 µM, Cc1c(C)n(CCc2ccccc2)c2ncnc(NCCO)c12 4.14 µM, COc1cccc(COc2ccc3c(C)cc(=O)oc3c2)c1 2.07 µM, c1csc(-c2nn3c(C4COc5ccccc5O4)nnc3s2)c1 (stereo not drawn) 16.5 µM, CN(C)c1ccc(/C=C2\CCCCC2=O)cc1 2.07 µM, CCC(C)NC(=O)Cn1c(COc2ccc(Cl)cc2Cl)nc2ccccc21 (stereo not drawn) 8.26 µM, COc1ccc2c(c1)Cc1sc(NC(C)=O)nc1-2 0.631 µM, Cc1cc(C)cc(NC(=O)c2oc3ccc4c(c3c2C)C(=O)CC(C)(C)O4)c1 0.826 µM, CC(C)c1ccc(/C=N/Nc2ccc(C(=O)O)cc2)cc1 0.0465 µM, O=C(Oc1ccc2c(c1)OCO2)c1ccc(F)cc1Cl 16.5 µM, COc1c2c(cc3oc(=O)ccc13)OC(C)(C)C=C2 18.5 µM, C=CCn1c(SCC(=O)NCC)nnc1-c1cc2c(s1)CCC(CC)C2 (stereo not drawn) 7.36 µM, S=C(N=Nc1ccccc1)NNc1ccccc1 5.21 µM, Cc1ccc(NC(=O)C(=O)c2ccc(C)cc2)cc1 2.93 µM, Cc1cccc(OCCn2c(=O)sc3ccccc32)c1 5.21 µM, COc1ccc(-c2cn3ccccc3n2)cc1[N+](=O)[O-] 2.33 µM, COc1ccc(-c2cc(CS(=O)(=O)c3ccccc3)on2)cc1 4.65 µM, Cc1cccnc1Nc1nc(-c2ccc(O)c(O)c2)cs1 4.65 µM
